Assay results from PubChem BioAssay AID493192 (National Center for Advancing Translational Sciences (NCATS), 2011).
Inconclusive results are not listed. Where a call stands in place of a potency, no number is given. Activity calls are given as the source filed them. Calls come from the whole dose curve; as a rule, active = well fitted activation curve with a large enough effect; inconclusive = small, poorly fitted or top-dose-only effect; inactive = no such curve, though single readings can be large or run the other way.

Assay: qHTS Assay for Identifying a Potential Treatment of Ataxia-Telangiectasia: Hit Validation;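 note: phospho-KAP1 level by AlphaLISA as a proxy for ATM-like kinase activity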
Conditions: Ataxia-telangiectasia cell-based hit validation qHTS, in ATM-null A-T patient fibroblasts; series mostly up to 76.9 µM
Procedure, shortened: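 hTERT-immortalized A-T patient fibroblasts (F2112) were dosed at up to 76.7 uM final for 60 min at 37C. After a further 30 min incubation, cells were lysed, and phospho-KAP1 was detected by AlphaLISA after 6 hr at 25C.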
Potency is the fitted concentration of half-maximal effect.

| Structure (SMILES) | Potency |
| --- | --- |
| COc1cc(/C=N/NC(=O)c2c(C)nc3ccc(Cl)cn23)cc(OC)c1OC | inactive |
| CCN(CC)CCNC(=O)CCc1c(C)nc2c(c(C)nn2-c2ccc(C)cc2)c1C | inactive |
| COc1ccc(Cl)cc1NC(=O)C[n+]1cccc(C)c1 | inactive |
| CC1CCCC(C)N1C(=O)COC(=O)Cc1ccc(Cl)cc1 (centres undefined) | inactive |
| CCN(CC)c1ccc2cc(-c3nc4ccccc4[nH]3)c(=O)oc2c1 | inactive |
| Oc1cccc(NC(=S)N=Nc2c(O)[nH]c3ccccc23)c1 | inactive |
| Cc1cc2nc3ccc(=[N+](C)C)cc-3sc2cc1N | inactive |
| Clc1cccc(CN2CCC(Cc3ccccc3)CC2)c1 | 13 µM (active) |
| CCCc1ccc(S(=O)(=O)Nc2ccc(C)c(NS(C)(=O)=O)c2)cc1 | inactive |
| COc1cccc(C(=O)NOCc2ccc(C)cc2)c1OC | inactive |
| OC1(CC#CCN2CCCCC2)c2ccccc2-c2ccccc21 | inactive |
| COc1ccc(-c2csc(-c3ccc(O)cc3)n2)cc1 | inactive |
| O=C(O)CCCN1C(=O)/C(=C/C=C/c2ccco2)SC1=S | inactive |
| CCN1CCN(CC(=O)Nc2ccc(C(C)=O)cc2)CC1 | 26 µM (active) |
| CN(C)C(=O)c1nc2ccc(Cl)cn2c1CNCc1cccc(OC(F)(F)F)c1 | inactive |
| COc1ccc(Oc2ncnc3c2oc2ccc(Br)cc23)cc1 | inactive |
| COc1ccc2nc(NCCCNC(=O)c3cc(OC)c(OC)c(OC)c3)c(C#N)cc2c1 | inactive |
| CN(C)c1ccc2nc3ccc(=[N+](C)C)cc-3sc2c1 | 14.6 µM (active) |
| COc1ccc(/C=N/Nc2nc(=O)[nH]nc2C)cc1OC | inactive |
